A short description of test [1]: Quantitative High-Throughput drug screen in 47 multiple myeloma cell lines against the NCATS MIPE library collection: KMS11_JCRBsus cell viability assay (AID 1919873). Also: nearly all actives have a fitted effect of over 50% in size. Also: potency is read from the fitted curve at half-maximal effect. The method, boiled down:
(§1)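 ATP-based CellTiter-Glo luminescence after 48 h drug exposure (37 °C, 5% CO2) of 500 myeloma cells per well. DMSO-only wells set 100% viability, media-only wells 0%; MIPE 4.0 library added by pin tool.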

The nature of test [2]: qHTS drug screen for cell cycle checkpoint inhibitors in PARPi-resistant BRCA-mutant ovarian cancer cell lines. (AID 1963452; calls by dose curve; also: potency is read from the fitted curve at half-maximal effect). The settings on record: PEO1/OlaR viability, CellTiter-Glo luminescence, 96 h; for Z-AUC: stronger effect = lower value. The gist of the method: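 PEO1, PEO4 and PEO1/OlaR ovarian cancer cells, 600 per well, exposed 96 h at 37C to a dilution series. Viability read by CellTiter-Glo luminescence, normalized to DMSO and empty wells; activity summarized as Z-AUC.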
For orientation: In qHTS, concentration-response curves come from the screen itself.

Test [3] is described as follows: Quantitative High-Throughput drug screen in 47 multiple myeloma cell lines against the NCATS MIPE library collection: KMS28BM_JCRB cell viability assay (AID 1919874). Also: nearly all actives have a fitted effect of over 35% in size. Also: potency is read from the fitted curve at half-maximal effect. The gist of the method:
as §1

Test [4] in a line: qHTS for identification of novel therapeutic agents for treatment of microphthalmiaassociated transcription factor (MiT) renal cell carcinoma (RCC) (AID 1963991). The settings on record: CellTiter-Glo, 48 h, stronger effect = lower value. The method, boiled down:
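Three TFE3-fusion RCC cell lines (UOK109, UOK124, UOK145), 500 cells/well, were exposed to the 1912-compound MIPE 4.0 library for 48 hours at 37 C. Viability was read by CellTiter-Glo luminescence, normalised to DMSO (100%) and empty wells (0%), with 11-concentration curve fits.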

Test [5] is described as follows: qHTS profiling for inhibitors of Plasmodium falciparum proliferation (AID 504749). Also: potency is read from the fitted curve at half-maximal effect.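 As to activity, negative = inhibition: 0% = DMSO vehicle and full inhibition = artemisinin control.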 As to all read-outs here: nearly all actives have a fitted effect of over 60% in size. The settings on record: P. falciparum in erythrocytes, SYBR Green DNA, 72 h; for activity, negative = inhibition: at 28.7 µM (top of the series). The gist of the method: (§2)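 SYBR Green fluorescence of parasite DNA, read after lysis and overnight dark incubation, measured growth over 72 h in erythrocyte culture at 0.3% parasitemia and 2.5% hematocrit. Data normalised to DMSO and 0.29 uM artemisinin, with plate-drift correction.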

Test [6] has as its system 3D7. The test is described as above. The settings on record: P. falciparum in erythrocytes, SYBR Green DNA, 72 h; series mostly up to 28.7 µM. The method, boiled down:
as §2

Test [7] relates to AA1029. Described as above. The settings on record: P. falciparum in erythrocytes, SYBR Green DNA, 72 h; series mostly up to 28.7 µM. The gist of the method:
as §2

For test [8], the system named is 7G8. Described as above. The settings on record: P. falciparum in erythrocytes, SYBR Green DNA, 72 h; series mostly up to 28.7 µM. The method, boiled down:
as §2

[9] abbreviates: measured here: PEO1 parental Z-AUC.
[10] abbreviates: TFE3-RCC UOK109 viability, measured here: UOK109 Z-AUC.
Where [11] appears, read: TFE3-RCC viability, measured here: UOK124 Z-AUC.
The mark [12] stands for this setting: TFE3-RCC viability, measured here: UOK145 Z-AUC.

Inconclusive results are not listed. Activity calls are given as the source filed them. Unless noted, calls follow the shape of the dose curve; as a rule, active = well fitted curve in the direction sought with a large enough effect; inconclusive = small, poorly fitted or top-dose-only effect, or another doubt; inactive = no such curve, though single readings can be large; an effect the other way counts as inactive or inconclusive.

As to `CCOC(=O)[C@H](CCc1ccccc1)N[C@H]1CCc2ccccc2N(CC(=O)O)C1=O`, in test [1], the Potency was 8.33 µM (active). For the same compound, the figures for the Z-AUC in test [2], in test [2] (setting [9]) and in test [2] (measured here: PEO4 Z-AUC) were -0.332 (inactive), -0.731 and -0.74, respectively.
As to `CO[C@@H]1[C@@H](OC(N)=O)[C@@H](O)[C@H](Oc2ccc3c(O)c(NC(=O)c4ccc(O)c(CC=C(C)C)c4)c(=O)oc3c2C)OC1(C)C`, the Potency in test [3] is 9.35 µM (active). The Z-AUC was -0.0911 (inactive) in test [2], 0.276 in test [2] (setting [9]) and 0.63 in test [2] (measured here: PEO4 Z-AUC). The z-score worked out at 0.755 in test [4] (setting [10]), 0.269 in test [4] (setting [11]) and 0.567 in test [4] (setting [12]).
Turning to `CCc1c2c(nc3ccc(OC(=O)N4CCC(N5CCCCC5)CC4)cc13)-c1cc3c(c(=O)n1C2)COC(=O)[C@]3(O)CC`, in test [2], the Potency was 0.0309 µM (active). The Z-AUC in test [2] (setting [9]) was -2.61; in test [2] (measured here: PEO4 Z-AUC), -1.83. The activity, negative = inhibition in test [5] (parasite line A) is -1.15% (inactive). The Potency entry in test [6] and in test [7] was “inactive” throughout.
`COc1cc2c(Nc3ccc(Br)cc3F)ncnc2cc1OCC1CCN(C)CC1`: the Z-AUC in test [2] was 0.231 (inactive); in test [2] (setting [9]), 0.081; in test [2] (measured here: PEO4 Z-AUC) it was -0.0991. The Potency is 1.78 µM (active) in test [5] (parasite line A); 1 µM (active) in test [5] (parasite line B); 2.51 µM (active) in test [6]; 3.16 µM (active) in test [8]; 2.82 µM (active) in test [7].
For `Cc1c(-c2ccc(O)cc2)n(Cc2ccc(OCCN3CCCCCC3)cc2)c2ccc(O)cc12`, the Z-AUC in test [2] was 1.04 (inactive); in test [2] (setting [9]), 0.798; in test [2] (measured here: PEO4 Z-AUC), 0.376. Further, the results for the z-score in test [4] (setting [10]), in test [4] (setting [11]) and in test [4] (setting [12]) were 0.552, 0.408 and 0.653, respectively.
Regarding `CN(C)CCc1c[nH]c2ccc(CS(=O)(=O)N3CCCC3)cc12`, the Z-AUC in test [2] is 1.7 (inactive); in test [2] (setting [9]), 1.58; in test [2] (measured here: PEO4 Z-AUC), 1.04. Besides, the z-score was -0.684 in test [4] (setting [10]), -0.106 in test [4] (setting [11]) and 0.603 in test [4] (setting [12]). Moreover, the activity, negative = inhibition was -2.84% (inactive) in test [5] (parasite line A) and -4.67% (inactive) in test [5] (parasite line B). The Potency entry in test [6], in test [8] and in test [7] was “inactive” throughout.
For the compound `COC(=O)Nc1nc2ccc(S(=O)c3ccccc3)cc2[nH]1` (centres undefined), in test [1], the Potency is 8.33 µM (active). In addition, the Z-AUC is 0.889 (inactive) in test [2], 0.292 in test [2] (setting [9]) and 0.543 in test [2] (measured here: PEO4 Z-AUC).
Turning to `O=c1cc(O)c(Cl)c[nH]1`, the Z-AUC in test [2] was 1.39 (inactive); in test [2] (setting [9]), 1.19; in test [2] (measured here: PEO4 Z-AUC), 1.11. The activity, negative = inhibition in test [5] (parasite line A) was -6.01% (inactive); in test [5] (parasite line B) it was 8.72% (inactive). For the same compound, the Potency entry in test [6], in test [8] and in test [7] was “inactive” throughout.
For the compound `CC(=O)Oc1ccccc1C(=O)Nc1ncc([N+](=O)[O-])s1`, the Potency in test [1] is 17.1 µM (active); in test [8], 10 µM (active). Moreover, the figures for the Z-AUC in test [2], in test [2] (setting [9]) and in test [2] (measured here: PEO4 Z-AUC) were 0.99 (inactive), 0.864 and 0.834, respectively. The activity, negative = inhibition in test [5] (parasite line A) was 1.42% (inactive); in test [5] (parasite line B) it was 8% (inactive). Also, the Potency entry in test [7] was “inactive”.
Turning to `Cc1oc(=O)oc1CN1CCN(c2cc3c(cc2F)c(=O)c(C(=O)O)c2n3C(C)S2)CC1` (centres undefined), the Potency entry in test [1] and in test [3] was “inactive” each time. For the same compound, the Z-AUC is -0.572 (inactive) in test [2], -0.35 in test [2] (setting [9]) and -0.652 in test [2] (measured here: PEO4 Z-AUC). For the same compound, the figures for the z-score in test [4] (setting [10]), in test [4] (setting [11]) and in test [4] (setting [12]) were 0.77, 0.785 and 0.456, respectively. Besides, the Potency is 11.2 µM (active) in test [5] (parasite line A); 8.91 µM (active) in test [5] (parasite line B); 11.2 µM (active) in test [6]; 3.98 µM (active) in test [8]; 6.31 µM (active) in test [7].
Turning to `N=C(N)c1ccc(OCCCCCOc2ccc(C(=N)N)cc2)cc1`, the Potency is 5.9 µM (active) in test [3]; 1 µM (active) in test [5] (parasite line A); 2.24 µM (active) in test [5] (parasite line B); 1.58 µM (active) in test [6]; 0.199 µM (active) in test [8]; 1 µM (active) in test [7]. Moreover, the Z-AUC in test [2] is 0.0445 (inactive); in test [2] (setting [9]), -0.0701; in test [2] (measured here: PEO4 Z-AUC), 0.016.

The values are drawn from PubChem BioAssay (NCATS).
